# EPAC1 antagonist – qHTS for Antagonist of cAMP-regulated guanine nucleotide exchange factor 3 (EPAC1): primary screen; Rap guanine nucleotide exchange factor 3 (Homo sapiens), O95398; EPAC1 GEF assay, Rap1b-BODIPY-GDP exchange fluorescence; Potency, µM (highest dose often 115 µM), inactives show at the top dose activity change, negative = inhibition, usual class: inhibitors; actives 0.14% (n = 360,000); AID 720709, 2013;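 note: potency is the fitted concentration of half-maximal effect; plate controls were vehicle for no effect and positive control for full effect; nearly all actives have a fitted effect of over 50% in size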
# EPAC1 ag – qHTS for Agonist of cAMP-regulated guanine nucleotide exchange factor 3 (EPAC1): primary screen. Rap guanine nucleotide exchange factor 3 (Homo sapiens), O95398. EPAC1 agonist qHTS, biochemical assay; response scale: 100% = response to 6.5 mM cAMP. Potency, µM (titrated, usually from 154 µM), for inactives: top-dose activation, actives largely listed as activators. actives 0.073% (n = 360,000); note: potency is the fitted concentration of half-maximal effect; nearly all actives have a fitted effect of over 60% in size
#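 Fluorescent GDP-exchange assay: 100 nM EPAC1 with 250 nM Rap1B preloaded with BODIPY-GDP and 50 uM GDP; compounds tested as concentration series, 5 min at room temperature, then read every 5 min for 30 min (ex 480/em 540 nm); normalized to 6.5 mM cAMP.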
# PTHR1 ag – qHTS for PTHR1 Agonists: Primary Screen; HEK293 GP2 PTHR1 cells, GloSensor cAMP luminescence, 1 h; Potency, µM (doses to about 115 µM), without a hit: top-dose activation, most hits filed as activators; actives 0.075% (n = 410,000); AID 743266, 2014; note: potency is the fitted concentration of half-maximal effect; nearly all actives have a fitted effect of over 55% in size
#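 HEK-293-derived GP2 cells expressing PTHR1 and a GloSensor cAMP reporter, 3,000/well, plated overnight, given luciferin plus IBMX (each 0.5 mM as added) for 1 h at 37 °C, then compound for 1 h at 37 °C. Luminescence was read after 15 min at room temperature.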
# TSHR antagonist – Antagonists of the Thyroid Stimulating Hormone Receptor: HTS campaign; TSHR-expressing cells, TSH-stimulated cAMP HTRF, 2 h; stronger effect = lower value; Thyrotropin receptor (Homo sapiens), P16473; actives 0.2% (n = 330,000); AID 504810, 2011; activity change, negative = inhibition, % at 11.5 µM;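 active = activity change below a set negative limit, meaning inhibition stronger than a set level, cut at about -70% in these data; inconclusive = activity change between two set negative limits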; note: % is set by controls: 0 for no effect and ±100 for the full control effect
#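 Freshly harvested TSHR cells receive pin-tooled compound, then EC80 TSH at 4nM final. After 2 hours at 37 deg C, antibody in lysis buffer and cAMP-d2 are added; 30 minutes at ambient temperature precede the HTRF read.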
# EPAC2 agonist – qHTS for Agonist of cAMP-regulated guanine nucleotide exchange factor 4 (EPAC2): primary screen; Rap guanine nucleotide exchange factor 4 (Homo sapiens), Q8WZA2; EPAC2 activation, biochemical qHTS; response scale: 100% = 6.5 mM cAMP response; Potency, µM (highest dose often 154 µM), for inactives: at the top dose activation, hits mostly activators; actives 0.079% (n = 360,000); AID 720711, 2013; note: potency is the fitted concentration of half-maximal effect; nearly all actives have a fitted effect of over 50% in size
#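 qHTS, titration series. 100 nM EPAC2 / 250 nM Rap1B-BODIPY-GDP / 50 uM GDP; RT; ex 480/em 540 nm, 5-min reads to 30 min. Norm. to 6.5 mM cAMP = activation.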
# EPAC2 antagonist – qHTS for Antagonist of cAMP-regulated guanine nucleotide exchange factor 2 (EPAC2): primary screen | Rap guanine nucleotide exchange factor 4 (Homo sapiens), Q8WZA2 | EPAC2 GEF exchange of Rap1B-BODIPY-GDP, fluorescence | Potency, µM (doses to about 114 µM), without a hit: top-dose activity, negative = inhibition, hits mostly inhibitors | actives 0.18% (n = 360,000) | AID 720708, 2013; note: potency is the fitted concentration of half-maximal effect; % is set by controls: 0 for no effect and ±100 for the full control effect; nearly all actives have a fitted effect of over 45% in size
# * = called active by the depositor; i = inactive; ? = inconclusive; . = no result shown; [ ] = dose if it differs, or a comment. A selection: hits, their analogues and other compounds. The true share with any hit is near 0.5%. Unless noted, calls come from the whole dose curve; as a rule, active = well fitted curve in the direction sought with a large enough effect; inconclusive = small, poorly fitted or top-dose-only effect, or another doubt; inactive = no such curve, though single readings can be large; an effect the other way counts as inactive or inconclusive.
SMILES,EPAC1 antagonist,EPAC1 ag,PTHR1 ag,TSHR antagonist,EPAC2 agonist,EPAC2 antagonist
Cc1nn(CCc2nn[nH]n2)c2nc(-c3ccc(C4CCCCC4)cc3)cc(C(F)(F)F)c12,79.4µM*,-14.6%,-17.9%,-41.5,-23.3%,?
Fc1cccc(CN2CCc3nc(Nc4ccc5c(c4)OCCO5)ncc3C2)c1F,.,.,-14.6%,.,.,.
COc1ccc(C(=O)Nc2cccc(NC(=O)c3cccs3)c2)cc1OC,6.4%,25.1%,-13.3%,-129.6*,18.4%,-6.1%
CCN(c1ccccc1)S(=O)(=O)c1ccc(NC(=O)c2nc(S(C)(=O)=O)ncc2Cl)cc1,-3.9%,3.4%,-90.0%,-88.9*,3.8%,-12.8%
CC(=O)c1cccc(NC(=O)CSc2ccc(-c3ccco3)nn2)c1,10.0%,-2.4%,-42.4%,-19.6,4.3%,16.8%
CC1(C(=O)NS(=O)(=O)c2ccc(Cl)cc2)CCN1C(=O)C1(c2ccc(Cl)cc2)CCC1 (stereo not drawn),-30.0%,-10.4%,-15.0%,.,8.4%,?
Cc1nc2cc(NC(=O)N3CCN(c4ccccn4)CC3)ccc2o1,-3.3%,9.1%,i,.,-0.7%,-3.2%
CC1=N/C(=C\c2ccc([N+](=O)[O-])cc2)C(=O)N1c1ccc(F)cc1F,11.0%,-4.5%,-6.7%,3.9,3.0%,-15.3%
Cn1cnc2c(=O)oc3ccc(S(=O)(=O)Nc4ccc(F)cc4)cc3c21,.,.,-22.2%,.,.,.
CCc1ccc(/C=C/C(=O)c2cc(Br)ccc(=O)c2O)cc1,-25.1%,5.9%,-20.7%[57.5 µM],-87.2*,0.0%[15.6 µM],-15.2%
COC(=O)[C@@]12C[C@@H](CC(=O)NCCCN3CCCC3=O)C(=O)N(Cc3ccc4c(c3)OCO4)C1=CCC(C)(C)C2,19.1%,0.4%,-8.2%,.,-5.4%,-1.0%
COc1ccc(CN(C)c2ncnc3sccc23)c(OC)c1OC,-8.5%,0.3%,-31.7%,40.4,10.5%,-12.7%
COc1ccccc1N1CCN(C(=O)CN2C(=O)c3cccc4cccc(c34)C2=O)CC1,-4.1%,2.9%,-18.4%,-7.5,5.5%,-2.9%
Cc1cccc(NC(=O)N2CCC3(CC2)Oc2ccccc2C(=O)N3Cc2ccccc2F)c1C,.,.,i,.,.,.
N#CC1=C(N)SC(N)=C(C#N)C1c1cccc(Oc2ccccc2)c1,-7.6%,17.5%,-23.5%[57.5 µM],-26.4,5.6%,50.1µM*
Cc1c(NC(=O)Nc2ccccc2Cl)c(=O)n(-c2ccccc2)n1C,2.7%,1.9%,-1.2%,-79.8*,8.8%,2.8%
O=C(O)c1cc(S(=O)(=O)Nc2ccccc2C(=O)O)ccc1O,-9.9%,10.6%,i,11.5,-9.6%,-2.2%
O=C(O)c1ccccc1NS(=O)(=O)c1ccc(N/N=C/c2cccc(O)c2O)c([N+](=O)[O-])c1,25.1µM*,-12.2%,i,.,-5.8%,-25.8%
CC(C)c1ccc(NC(=O)CCCc2nc(-c3ccc(Cl)cc3)no2)cc1,.,.,i,.,.,.
COc1cc(OC)c(-c2c3cc(O)c(=O)cc-3oc3cc(O)c(O)cc23)cc1OC,181.9%,100µM*,-2.7%,0.3,112µM*,92.4%
CC1(C(=O)NS(=O)(=O)c2ccc3c(c2)CCO3)CCN1C(=O)C1(c2ccc(Cl)cc2)CCC1 (stereo not drawn),50.1µM*,-5.4%,i,.,8.5%,?
Cc1c2cc(O)c(=O)cc-2oc2cc(O)c(O)cc12,82.3%,-276.4%,?,-7.2,i,?
Cc1ccc(/C=N/NC(=O)c2nn(C)cc2Cl)cc1,15.7%,12.4%,-15.7%,-0.6,-0.9%,-7.1%
Cc1cc(/C=C2\SC(=S)NC2=O)c(C)[nH]1,-22.5%,10.6%,-0.2%,-5.3,8.6%,-21.4%
O=C1C=C(c2ccccc2)C(c2ccccc2)C1 (stereo not drawn),-2.2%,13.6%,-7.3%,.,5.3%,35.5µM*
SMILES,EPAC1 antagonist,EPAC1 ag,PTHR1 ag,TSHR antagonist,EPAC2 agonist,EPAC2 antagonist
Cc1ccccc1CS(=O)(=O)c1ncc(Cl)c(C(=O)Nc2ccc(F)cc2)n1,-9.4%,0.1%,i,-73.8*,8.2%,1.2%
O=C(Nc1ccc(Cl)cc1)c1cc2c(cc1O)[nH]c1ccccc12,-10.2%,22.5%,-37.3%,-110.1*,25.7%,-5.5%
CCc1ccccc1NC(=O)CN(C)Cc1c(O)ccc2ccccc12,-2.3%,-10.7%,-19.1%,3.9,-6.9%,6.1%
CS(=O)(=O)c1ncc(Cl)c(C(=O)Nc2ccc(N3CCOCC3)cc2)n1,5.6%,3.6%,-31.4%[57.5 µM],-7.9,13.5%,-0.3%
CCc1ccc2oc(=O)cc(CN3CCCCC3)c2c1,0.7%,4.0%,-4.3%,-5.1,1.3%,2.9%
CCOc1ccc(-n2cc(-c3ccccc3)c3c(NCc4ccc(F)cc4)ncnc32)cc1,.,.,i,.,.,.
Cc1c(N/N=C(\C#N)C(=O)c2ccccc2)c(=O)n(-c2ccccc2)n1C,0.0%,-161.4%,-73.3%,1.0,-127.5%,35.1%
S=c1[nH]nc(-c2ccccc2)n1C1C=CCCC1 (stereo not drawn),3.5%,7.3%,-2.2%[57.5 µM],-70.6*,13.5%,-4.9%
O=C(Nc1ccccc1N1CCOCC1)c1ccc(Cl)c(S(=O)(=O)NCc2ccco2)c1,-13.9%,22.2%,-20.6%,-16.6,9.5%,-7.9%
CN(C)c1ccc(C=c2c3ccccc3n3c2c2ccccc2[n+]3C)cc1,50.1µM*,15.1%,-21.8%,.,?,44.7µM*
Cn1cc(Cl)c(C(=O)N/N=C/c2ccc3c4c(cccc24)CC3)n1,-5.3%,-3.1%,-38.7%,-79.9*,-2.5%,-4.0%
CN(CC(=O)Nc1ccccc1C(F)(F)F)Cc1c(O)ccc2ccccc12,?,2.2%,i,-98.6*,-4.2%,?
O=C(N/N=C/c1ccc(O)c(O)c1)c1ccc(CSc2cccc3cccnc23)cc1,35.5µM*,-3.3%,-9.7%,1.4,2.9%,-0.4%
N#CC(C#N)=C1C=C2C=C(N3CCOCC3)CCC2CC1 (stereo not drawn),151.9%,?,-3.3%,16.6,56.2µM*,78.5%

# Screening results deposited in PubChem by National Center for Advancing Translational Sciences (NCATS).
